Laboratory results reported in PubChem BioAssay (Tox21).
Values joined by “and” are separate entries in the source; they are usually repeats but may differ in a detail not shown here. Identical values can stand only once. A number with no mark means an inactive call. Inconclusive results are not listed. Entries that show only a call come without a potency. Active and inactive are the calls of the source. Unless noted, the call rests on the fitted dose curve; in most records, active means well fitted curve in the direction sought with a large enough effect in the repeat runs; inconclusive means weak or mixed curves; inactive means no such curve, though single readings can be large; an effect the other way counts as inactive or inconclusive.

Legend:
[1] = biological target: Acetylcholinesterase (Homo sapiens) (UniProt P22303); assay: Acetylcholinesterase (AChE) small molecule antagonists: fluorescence cell-based qHTS assay (AID 1347398; calls by dose curve; further: nearly all actives have a fitted effect of over 50% in size); settings: Potency: AChE activity
Summary of the method: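 Thiocholine generated from acetylthiocholine by SH-SY5Y cell AChE is detected with Thiolite Green (Ex/Em 490/520 nm) after 40 min at room temperature, following 30 min compound pretreatment at 37 C.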

[2] = biological target: Acetylcholinesterase (Homo sapiens) (UniProt P22303); assay: Acetylcholinesterase (AChE) small molecule antagonists: enzyme-based qHTS assay with human liver microsomes (AID 1347399; calls by dose curve; further: nearly all actives have a fitted effect of over 60% in size); settings: Potency: qHTS inhibition
Summary of the method: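 Recombinant human AChE (50 mU/mL in the enzyme mix) and human liver microsomes (0.25 mg/mL final) were preincubated with compound and NADPH (0.25 mg/mL final) for 30 min at 37 C. Acetylthiocholine/DTNB was then added; thiocholine was read colorimetrically after 10 min at room temperature.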

[3] = biological target: Cytochrome P450 2D6 (Homo sapiens) (UniProt P10635); assay: Cytochrome P450 Family 2 Subfamily D Member 6 (CYP2D6) small molecule antagonists: luciferase reporter qHTS assay (AID 1671196); further: nearly all actives have a fitted effect of over 50% in size; further: potency means the concentration at half of the fitted maximal effect
Summary of the method: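 Read-out is luminescence from luciferin formed by CYP2D6 turnover of a proluciferin substrate, recorded as relative luminescence units. Reactions ran 1 h at room temperature after NADPH regeneration solution was added.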

[4] = biological target: Cytochrome P450 2C19 (Homo sapiens) (UniProt P33261); assay: Cytochrome P450 Family 2 Subfamily C Member 19 (CYP2C19) small molecule antagonists: luciferase reporter qHTS assay (AID 1671197); further: nearly all actives have a fitted effect of over 65% in size; further: potency means the concentration at half of the fitted maximal effect
Summary of the method: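 CYP2C19 P450-Glo, 1536-well qHTS. Cpd + enzyme/proluciferin substrate 10 min RT; + NADPH regen, 37C 1 h; stop with luciferin detection reagent, 20 min RT, luminescence (RLU). Pos ctrl ketoconazole.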

[5] = biological target: Cytochrome P450 2C9 (Homo sapiens) (UniProt P11712); assay: Cytochrome P450 Family 2 Subfamily C Member 9 (CYP2C9) small molecule antagonists: luciferase reporter qHTS assay (AID 1671198); further: nearly all actives have a fitted effect of over 50% in size; further: potency means the concentration at half of the fitted maximal effect
Summary of the method: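 CYP2C9 activity was measured with a P450-Glo proluciferin substrate. Enzyme–substrate mix was held with compound for 10 min at room temperature, then NADPH regeneration solution was added for 1 h at 37C. Luciferin product was read as luminescence.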

[6] = biological target: Cytochrome P450 1A2 (Homo sapiens) (UniProt P05177); assay: Cytochrome P450 Family 1 Subfamily A Member 2 (CYP1A2) small molecule antagonists: luciferase reporter qHTS assay (AID 1671199); further: nearly all actives have a fitted effect of over 50% in size; further: potency means the concentration at half of the fitted maximal effect
Summary of the method: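 P450-Glo CYP1A2, 1536-well qHTS: enzyme/proluciferin substrate + cpd (DMSO), 10 min RT; NADPH regen, 1 h RT; detection reagent, 20 min; luminescence, RLU.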

[7] = biological target: Voltage-gated inwardly rectifying potassium channel KCNH2 (Homo sapiens) (UniProt Q12809); assay: Human Ether-a-go-go-Related Gene (hERG) channel small molecule antagonists: fluorescence cell-based qHTS assay (AID 1671200); further: nearly all actives have a fitted effect of over 50% in size; further: potency means the concentration at half of the fitted maximal effect
Summary of the method: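 In this thallium-flux screen, overnight-cultured U2OS cells bearing the channel are dye-loaded in darkness for an hour, rested 10 min at room temperature, and then monitored kinetically at 480/540 nm for two minutes post-stimulus.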

[8] = biological target: Cytochrome P450 3A4 (Homo sapiens) (UniProt P08684); assay: Cytochrome P450 Family 3 Subfamily A Member 4 (CYP3A4) small molecule antagonists: luciferase reporter qHTS assay (AID 1671201); further: nearly all actives have a fitted effect of over 50% in size; further: potency means the concentration at half of the fitted maximal effect
Summary of the method: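 CYP3A4 activity was followed with a P450-Glo proluciferin substrate. Test compounds in DMSO were preincubated 10 min; NADPH regeneration then ran 1 h, and light output was read 20 min after detection reagent.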

Cytochrome P450 2C9 (Homo sapiens), sequence (P11712 whole entry, looked up): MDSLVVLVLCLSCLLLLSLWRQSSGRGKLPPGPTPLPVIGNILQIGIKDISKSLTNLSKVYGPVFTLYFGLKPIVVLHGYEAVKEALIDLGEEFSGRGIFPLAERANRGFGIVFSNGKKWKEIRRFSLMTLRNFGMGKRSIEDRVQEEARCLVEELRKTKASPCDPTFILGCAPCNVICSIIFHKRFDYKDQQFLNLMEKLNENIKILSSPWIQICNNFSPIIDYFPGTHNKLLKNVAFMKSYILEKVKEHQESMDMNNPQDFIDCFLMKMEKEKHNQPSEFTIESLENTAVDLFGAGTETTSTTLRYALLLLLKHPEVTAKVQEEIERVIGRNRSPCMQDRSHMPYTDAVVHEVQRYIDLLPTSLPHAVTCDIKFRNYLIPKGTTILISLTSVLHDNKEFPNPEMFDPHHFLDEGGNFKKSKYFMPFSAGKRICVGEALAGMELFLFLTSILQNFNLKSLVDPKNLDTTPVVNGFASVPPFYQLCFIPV
Cytochrome P450 3A4 (Homo sapiens), sequence (P08684 whole entry, looked up): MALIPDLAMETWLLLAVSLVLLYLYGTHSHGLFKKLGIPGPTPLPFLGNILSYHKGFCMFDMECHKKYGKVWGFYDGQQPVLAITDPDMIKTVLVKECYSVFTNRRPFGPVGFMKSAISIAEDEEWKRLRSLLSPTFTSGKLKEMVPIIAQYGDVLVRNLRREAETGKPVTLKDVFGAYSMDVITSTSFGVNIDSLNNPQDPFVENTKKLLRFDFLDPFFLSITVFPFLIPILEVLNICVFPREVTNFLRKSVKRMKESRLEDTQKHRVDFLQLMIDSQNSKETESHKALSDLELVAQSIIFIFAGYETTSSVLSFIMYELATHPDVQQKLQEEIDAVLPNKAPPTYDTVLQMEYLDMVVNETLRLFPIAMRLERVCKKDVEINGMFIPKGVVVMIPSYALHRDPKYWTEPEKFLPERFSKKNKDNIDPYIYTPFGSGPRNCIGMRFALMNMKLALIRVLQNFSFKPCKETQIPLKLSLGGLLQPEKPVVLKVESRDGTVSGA
Acetylcholinesterase (Homo sapiens), sequence (P22303 whole entry, looked up): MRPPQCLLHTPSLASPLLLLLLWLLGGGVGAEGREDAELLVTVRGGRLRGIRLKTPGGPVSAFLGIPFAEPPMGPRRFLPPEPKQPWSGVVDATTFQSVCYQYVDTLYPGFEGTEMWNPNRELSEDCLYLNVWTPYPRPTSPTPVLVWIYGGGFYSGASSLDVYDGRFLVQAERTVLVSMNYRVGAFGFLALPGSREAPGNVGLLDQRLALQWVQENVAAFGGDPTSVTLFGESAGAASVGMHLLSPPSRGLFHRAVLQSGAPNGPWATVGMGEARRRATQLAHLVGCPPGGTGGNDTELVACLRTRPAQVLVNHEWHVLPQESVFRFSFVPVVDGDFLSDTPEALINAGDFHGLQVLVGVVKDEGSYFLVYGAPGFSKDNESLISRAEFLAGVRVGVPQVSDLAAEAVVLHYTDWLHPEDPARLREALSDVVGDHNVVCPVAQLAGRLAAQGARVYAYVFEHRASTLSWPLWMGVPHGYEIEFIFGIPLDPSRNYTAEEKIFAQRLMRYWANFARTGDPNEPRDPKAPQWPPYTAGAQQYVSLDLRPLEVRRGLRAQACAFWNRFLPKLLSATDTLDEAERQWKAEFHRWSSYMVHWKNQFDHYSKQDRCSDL
Voltage-gated inwardly rectifying potassium channel KCNH2 (Homo sapiens), sequence (Q12809 whole entry, looked up): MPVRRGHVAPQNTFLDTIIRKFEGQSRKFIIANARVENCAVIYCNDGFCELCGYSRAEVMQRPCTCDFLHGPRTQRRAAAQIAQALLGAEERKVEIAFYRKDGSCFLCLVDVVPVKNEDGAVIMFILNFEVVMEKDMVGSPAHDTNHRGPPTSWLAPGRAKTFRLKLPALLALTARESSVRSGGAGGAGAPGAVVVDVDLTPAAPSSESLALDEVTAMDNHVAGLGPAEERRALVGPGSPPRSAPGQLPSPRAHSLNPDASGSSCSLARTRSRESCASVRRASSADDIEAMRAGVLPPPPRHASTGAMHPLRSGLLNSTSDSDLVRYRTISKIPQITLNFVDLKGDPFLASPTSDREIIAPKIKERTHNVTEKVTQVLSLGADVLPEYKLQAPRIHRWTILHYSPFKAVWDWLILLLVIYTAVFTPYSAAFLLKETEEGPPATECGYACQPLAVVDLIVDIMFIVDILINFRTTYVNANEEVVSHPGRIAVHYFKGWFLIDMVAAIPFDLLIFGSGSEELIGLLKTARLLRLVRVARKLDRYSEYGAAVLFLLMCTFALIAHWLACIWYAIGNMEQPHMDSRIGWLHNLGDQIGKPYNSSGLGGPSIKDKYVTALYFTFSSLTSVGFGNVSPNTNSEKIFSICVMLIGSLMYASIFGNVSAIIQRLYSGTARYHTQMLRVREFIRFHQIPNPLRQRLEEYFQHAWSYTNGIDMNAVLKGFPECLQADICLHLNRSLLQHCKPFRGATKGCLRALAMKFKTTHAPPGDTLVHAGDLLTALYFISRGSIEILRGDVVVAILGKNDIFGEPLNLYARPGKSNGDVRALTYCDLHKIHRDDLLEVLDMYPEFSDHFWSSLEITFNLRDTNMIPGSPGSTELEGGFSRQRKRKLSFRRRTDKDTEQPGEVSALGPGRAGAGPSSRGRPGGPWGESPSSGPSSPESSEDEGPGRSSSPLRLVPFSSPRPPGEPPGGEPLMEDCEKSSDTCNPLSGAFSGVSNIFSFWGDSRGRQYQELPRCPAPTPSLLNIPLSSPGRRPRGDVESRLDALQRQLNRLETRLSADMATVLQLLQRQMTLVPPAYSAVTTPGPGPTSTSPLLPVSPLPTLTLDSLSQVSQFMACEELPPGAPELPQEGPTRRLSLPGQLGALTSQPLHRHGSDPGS
Cytochrome P450 2C19 (Homo sapiens), sequence (P33261 whole entry, looked up): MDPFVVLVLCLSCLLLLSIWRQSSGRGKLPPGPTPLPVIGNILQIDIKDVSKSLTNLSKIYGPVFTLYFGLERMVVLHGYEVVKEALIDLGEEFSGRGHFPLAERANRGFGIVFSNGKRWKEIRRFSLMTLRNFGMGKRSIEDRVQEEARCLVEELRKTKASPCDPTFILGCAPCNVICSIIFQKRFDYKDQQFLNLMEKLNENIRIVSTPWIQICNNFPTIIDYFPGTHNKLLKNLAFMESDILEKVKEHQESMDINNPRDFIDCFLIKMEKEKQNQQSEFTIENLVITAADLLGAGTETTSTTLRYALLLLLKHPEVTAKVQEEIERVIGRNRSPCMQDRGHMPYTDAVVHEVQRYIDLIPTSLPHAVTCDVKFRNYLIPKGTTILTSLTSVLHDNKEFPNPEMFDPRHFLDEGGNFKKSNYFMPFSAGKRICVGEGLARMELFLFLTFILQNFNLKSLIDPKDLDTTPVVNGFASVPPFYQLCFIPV
Cytochrome P450 2D6 (Homo sapiens), sequence (P10635 whole entry, looked up): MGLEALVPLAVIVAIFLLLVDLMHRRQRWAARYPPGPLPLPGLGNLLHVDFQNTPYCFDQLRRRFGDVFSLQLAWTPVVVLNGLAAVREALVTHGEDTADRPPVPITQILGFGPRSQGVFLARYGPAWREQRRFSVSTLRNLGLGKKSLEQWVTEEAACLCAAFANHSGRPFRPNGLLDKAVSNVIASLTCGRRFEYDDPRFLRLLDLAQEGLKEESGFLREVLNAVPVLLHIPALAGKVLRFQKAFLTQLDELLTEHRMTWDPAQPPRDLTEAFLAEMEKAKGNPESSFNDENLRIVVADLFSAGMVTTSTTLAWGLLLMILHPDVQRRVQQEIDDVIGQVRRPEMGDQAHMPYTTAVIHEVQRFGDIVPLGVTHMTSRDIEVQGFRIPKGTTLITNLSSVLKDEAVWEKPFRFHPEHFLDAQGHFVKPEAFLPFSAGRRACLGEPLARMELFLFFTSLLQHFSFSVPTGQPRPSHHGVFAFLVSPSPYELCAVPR
Cytochrome P450 1A2 (Homo sapiens), sequence (P05177 whole entry, looked up): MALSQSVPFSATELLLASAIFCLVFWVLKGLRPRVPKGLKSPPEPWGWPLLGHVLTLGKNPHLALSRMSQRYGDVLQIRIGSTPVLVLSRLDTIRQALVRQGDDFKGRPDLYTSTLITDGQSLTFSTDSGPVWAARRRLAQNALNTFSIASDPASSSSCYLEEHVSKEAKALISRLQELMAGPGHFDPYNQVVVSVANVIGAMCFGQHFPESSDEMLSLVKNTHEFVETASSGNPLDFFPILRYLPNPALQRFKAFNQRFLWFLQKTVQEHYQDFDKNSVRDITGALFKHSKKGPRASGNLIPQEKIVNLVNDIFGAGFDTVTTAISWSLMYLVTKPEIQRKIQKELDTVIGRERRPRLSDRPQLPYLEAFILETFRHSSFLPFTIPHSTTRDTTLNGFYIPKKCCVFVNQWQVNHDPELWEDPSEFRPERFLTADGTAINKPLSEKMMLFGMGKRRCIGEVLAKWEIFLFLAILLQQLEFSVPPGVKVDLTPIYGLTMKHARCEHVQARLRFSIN

Structure (SMILES) | Potency [1] | Potency [2] | Potency [3] | Potency [4] | Potency [5] | Potency [6] | Potency [7] | Potency [8]
COC(=O)c1cncn1C(C)c1ccccc1 (centres undefined) | inactive | inactive | 8.71 µM (active) | 3.89 µM (active) | 27.5 µM (active) | inactive | inactive | 0.309 µM (active)
N#Cc1ccc(Cl)cc1 | inactive | inactive | inactive | inactive | inactive | inactive | inactive | 
CC(C)N(CCC(C(N)=O)(c1ccccc1)c1ccccn1)C(C)C (centres undefined) | inactive | inactive |  |  |  |  |  | 
COC(N)=O | inactive | inactive | inactive | inactive | inactive | 35.6 µM (active) | inactive | inactive
CCCCC(CC)COP(=O)(Oc1ccccc1)Oc1ccccc1 (centres undefined) | inactive | inactive | inactive | 2.83 µM (active) | 3.99 µM (active) | 25.2 µM (active) |  | 
CC(C)(C)c1cc([N+](=O)[O-])cc([N+](=O)[O-])c1O | inactive | inactive | inactive | 56.2 µM (active) | 17.8 µM (active) | 56.2 µM (active) | inactive | inactive
OC(c1ccc(Cl)cc1)(c1ccc(Cl)cc1)c1cccnc1 | inactive | inactive | 11.2 µM (active) | 0.0796 µM (active) | 0.448 µM (active) | 35.6 µM (active) | 34.7 µM (active) | 2.24 µM (active)
O=C(O)C(F)(F)C(F)(F)C(F)(F)C(F)(F)C(F)(F)C(F)(F)C(F)(F)C(F)(F)C(F)(F)C(F)(F)F | inactive | inactive | inactive | inactive | 5.34 µM (active) | inactive | inactive | 
[CH3][Sn]([CH3])([Cl])[Cl] | inactive | inactive | inactive | inactive | inactive | inactive | inactive | inactive
CO/C=C(/C(=O)OC)c1ccccc1COc1cccc(C(F)(F)F)n1 | inactive | inactive | 39.9 µM (active) | 0.709 µM (active) | 39.9 µM (active) | 35.5 µM (active) | inactive | inactive
Cl/C=C\C[N+]12CN3CN(CN(C3)C1)C2 | inactive | inactive | 71 µM (active) | inactive | inactive | inactive | inactive | inactive
BrCCCCBr | inactive | inactive | inactive | inactive | inactive |  | inactive | 
CC1(C)CCC(Cc2ccc(Cl)cc2)C1(O)Cn1cncn1 (centres undefined) | inactive | inactive | 35.6 µM (active) | 0.126 µM (active) | 0.178 µM (active) | 39.9 µM (active) |  | 0.0317 µM (active)
CC1CC(CC2CCC(N)C(C)C2)CCC1N (centres undefined) | inactive | inactive | 12.8 µM (active) | inactive | inactive | 32.2 µM (active) | inactive | 2.87 µM (active)
C[C@H]1CNCCc2ccc(Cl)cc21 | inactive | inactive | 1.38 µM (active) | inactive | inactive | inactive | inactive | inactive
O=[N+]([O-])c1cc(C(F)(F)F)cc([N+](=O)[O-])c1Cl | inactive | inactive | 17.9 µM (active) | 40.1 µM (active) | 17.9 µM (active) |  | inactive | inactive
C[N+](C)(C)CCCl | inactive | inactive | inactive | inactive | inactive | inactive | inactive | inactive
Clc1cccc2ccccc12 | inactive | inactive | inactive | inactive | inactive |  | inactive | 
CN1[C@@H]2CC[C@H]1CC(OC(=O)c1cc(Cl)cc(Cl)c1)C2 (some centres undefined) | inactive | inactive | 0.055 µM (active) | inactive | inactive |  | 7.56 µM (active) | inactive
O=C(OC1CCCCC1)c1ccccc1C(=O)OC1CCCCC1 | inactive | inactive | inactive | 33.4 µM (active) | 26.5 µM (active) | 37.5 µM (active) |  | 11.9 µM (active)
O=C(CCl)c1ccc(Cl)cc1Cl | inactive | inactive | 39.8 µM (active) and 38.9 µM (active) | 17.8 µM (active) and 9.77 µM (active) | 12.6 µM (active) and 17.4 µM (active) | 35.4 µM (active) and 12.9 µM (active) | inactive | inactive
CN1C(=O)NC(=O)C(C)(C2=CCCCC2)C1=O (centres undefined) | inactive | inactive | inactive | inactive | inactive | inactive | inactive | inactive
Clc1ccc(C(OCCN2CCCCC2)c2ccccc2)cc1 (centres undefined) | inactive | inactive | 0.174 µM (active) | 24.5 µM (active) | inactive |  | 0.601 µM (active) | 
COCC(C)N(C(=O)CCl)c1c(C)csc1C (centres undefined) | inactive | inactive | inactive | 6.33 µM (active) | 7.96 µM (active) |  | inactive | 
Cc1ccc(-c2c(Cl)nc(C#N)n2S(=O)(=O)N(C)C)cc1 | inactive | inactive | inactive | 79.6 µM (active) | 11.2 µM (active) | 22.4 µM (active) | inactive | inactive
CCCCC(O)(Cn1cncn1)c1ccc(Cl)cc1Cl (centres undefined) | inactive | inactive | 31.7 µM (active) | 0.252 µM (active) | 0.71 µM (active) | 35.6 µM (active) | inactive | 0.126 µM (active)
CC(c1ccc(O)cc1)(c1ccc(O)cc1)c1ccc(O)cc1 | inactive | inactive | 71 µM (active) | 28.3 µM (active) | 10 µM (active) | inactive | inactive | 31.7 µM (active)
